Active and inactive are the calls of the source. Cut-off read from the data, not from the text of the source, unless noted: active = inhibition above about 42%; inactive = the rest.
Tests used:
[1] = StAR promoter reporter inhibitors, counter-screen for LRH-1 inverse agonist project, cell-based, luminescence, high throughput (AID 651611; in the data active = inhibition above about 28%); conditions: StAR promoter luciferase reporter counterscreen, at 3.6 µM, stronger effect = higher value
[2] = target: Nuclear receptor subfamily 5 group A member 2 (Homo sapiens) (UniProt O00482); assay: LRH-1 (NR5A2) inverse agonists, retest, confirmation, cell-based, luminescence (AID 651613); conditions: cell-based LRH-1 luciferase reporter, inverse agonism; at 3.6 µM; stronger effect = higher value;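 note: HEK293T cells co-transfected with LRH-1 and StAR promoter luciferase reporter; 0% = vehicle wells and 100% = parental cells lacking receptor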
Sequence of Nuclear receptor subfamily 5 group A member 2 (Homo sapiens) (O00482 whole entry, looked up): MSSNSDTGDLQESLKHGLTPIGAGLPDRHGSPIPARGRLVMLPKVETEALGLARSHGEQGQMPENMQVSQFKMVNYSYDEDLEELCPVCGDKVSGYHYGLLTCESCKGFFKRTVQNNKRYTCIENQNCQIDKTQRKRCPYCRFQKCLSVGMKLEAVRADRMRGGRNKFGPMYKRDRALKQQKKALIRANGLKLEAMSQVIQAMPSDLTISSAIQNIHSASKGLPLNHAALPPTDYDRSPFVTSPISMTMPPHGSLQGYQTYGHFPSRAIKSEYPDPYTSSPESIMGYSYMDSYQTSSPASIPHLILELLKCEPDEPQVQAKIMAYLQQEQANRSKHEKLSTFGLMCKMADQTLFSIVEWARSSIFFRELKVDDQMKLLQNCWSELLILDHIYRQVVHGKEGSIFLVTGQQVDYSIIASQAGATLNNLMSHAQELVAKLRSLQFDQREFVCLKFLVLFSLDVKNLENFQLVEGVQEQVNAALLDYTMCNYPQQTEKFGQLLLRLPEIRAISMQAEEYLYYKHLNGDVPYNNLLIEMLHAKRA

[3] = target: Steroidogenic factor 1 (Homo sapiens) (UniProt Q13285); assay: SF1 (NR5A1) inverse agonists, counter-screen for LRH-1 inverse agonist project, cell-based, luminescence, high throughput (AID 651614; in the data active = inhibition above about 44%;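 note: cells cotransfected with StAR promoter reporter and SF1 expression vector; 0% = vehicle on cells with receptor and 100% = vehicle on cells lacking receptor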); conditions: cell-based SF1 luciferase reporter, at 3.6 µM, stronger effect = higher value
Sequence of Steroidogenic factor 1 (Homo sapiens) (Q13285 whole entry, looked up, the tested form may be a part): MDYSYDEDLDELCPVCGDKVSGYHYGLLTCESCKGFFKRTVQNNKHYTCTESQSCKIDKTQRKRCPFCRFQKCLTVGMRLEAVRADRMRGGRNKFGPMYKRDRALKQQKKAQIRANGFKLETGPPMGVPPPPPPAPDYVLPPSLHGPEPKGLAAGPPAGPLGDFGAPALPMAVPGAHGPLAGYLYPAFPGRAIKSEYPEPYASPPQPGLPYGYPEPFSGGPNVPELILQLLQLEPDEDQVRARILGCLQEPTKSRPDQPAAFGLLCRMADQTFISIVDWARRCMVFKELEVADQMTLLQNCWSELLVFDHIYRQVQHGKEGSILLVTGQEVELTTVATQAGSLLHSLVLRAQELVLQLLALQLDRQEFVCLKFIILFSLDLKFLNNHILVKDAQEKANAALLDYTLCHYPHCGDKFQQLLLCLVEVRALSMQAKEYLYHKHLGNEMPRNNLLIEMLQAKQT

[4] = VP16 transactivation reporter inhibitors, counter-screen for LRH-1 inverse agonist project, cell-based, luminescence, high throughput (AID 651615; in the data active = inhibition above about 33%); conditions: Gal4-VP16 luciferase reporter cells, at 3.6 µM, stronger effect = higher value

Row | Compound | inhibition [1] | inhibition [2] | inhibition [3] | inhibition [4]
1 | COc1ccc(CCNC(=O)CSc2nnc(CNc3ccc(Cl)cc3)o2)cc1OC | 1.3% (inactive) | 48.7% (active) | 38.9% (inactive) | -2.14% (inactive)
2 | COc1ccc(NC(=O)COC(=O)c2cc(S(=O)(=O)N3CCCC3)ccc2O)cc1 | 4.86% (inactive) | 52% (active) | 46.3% (active) | 0.43% (inactive)
3 | CC(=O)Nc1ccc(C2=CC(=O)CC(C)(C)C2)cc1 | 15.2% (inactive) | 60.2% (active) | 55.8% (active) | -10.9% (inactive)
4 | O=C(OCC(=O)N1CCN(c2ccccc2)CC1)c1ccc2ccccc2n1 | 9.44% (inactive) | 33% (inactive) | 22.3% (inactive) | 2.06% (inactive)
5 | O=C1C=C(NCc2ccco2)C2(CCCCC2)O1 | -2.64% (inactive) | 43.1% (active) | 46.6% (active) | 10.7% (inactive)
6 | CS(=O)(=O)N(CC(=O)N1CCN(Cc2ccc3c(c2)OCO3)CC1)Cc1ccc(Cl)cc1 | 12.5% (inactive) | 63% (active) | 44.9% (active) | 36.9% (active)
7 | CCOc1ccc(C(C)=O)cc1COC(=O)c1cc([N+](=O)[O-])ccc1N1CCOCC1 | 15.1% (inactive) | 58.2% (active) | 55.5% (active) | 7.41% (inactive)
8 | COCCn1c(SCC(=O)Nc2ccc(C(N)=O)cc2)nc2c([nH]c3ccccc32)c1=O | 24.6% (inactive) | 64.9% (active) | 61.7% (active) | -64% (inactive)
9 | Cc1ccc(CC(=O)Nc2ccncc2)cc1 | 7.72% (inactive) | 64.3% (active) | 64.9% (active) | 40.5% (active)
